According to PubChem BioAssay:

The compounds below were run against Dickkopf-related protein 1 (Homo sapiens) (UniProt O94907) (assay: DKK1 binders on small-molecule microarrays, primary screen, biochemical, small-molecule microarray, 635 nm fluorescence scan (AID 1106;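 note: score merges emission near 667 nm with signal to noise over three replicate slides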)). Details: DKK1 binding, higher = more signal.
Dickkopf-related protein 1 (Homo sapiens), sequence (O94907 whole entry, looked up): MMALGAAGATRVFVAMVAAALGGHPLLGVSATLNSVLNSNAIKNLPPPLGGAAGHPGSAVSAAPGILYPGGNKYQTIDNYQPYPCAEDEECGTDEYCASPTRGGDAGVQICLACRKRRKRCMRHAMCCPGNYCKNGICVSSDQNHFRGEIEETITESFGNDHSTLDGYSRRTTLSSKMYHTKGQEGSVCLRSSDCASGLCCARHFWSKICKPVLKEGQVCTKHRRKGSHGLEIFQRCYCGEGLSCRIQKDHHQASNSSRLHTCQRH

Compound	composite z-score
O=C1O[C@@H](c2ccccc2)[C@@H](c2ccccc2)N2[C@@H](c3ccc(O)cc3)[C@]3(C(=O)Nc4ccccc43)[C@@H](C(=O)Nc3nc4ccccc4s3)[C@H]12	0.065
C=C(COC)/C(=C/C[C@@H](OC(=O)c1ccncc1)c1cccc(OCCO)c1)c1cnc2ccccc2c1	0.769
O=C1O[C@@H](c2ccccc2)[C@@H](c2ccccc2)N2[C@@H](c3ccccc3OCCO)[C@]3(C(=O)Nc4ccc(C#CCCO)cc43)[C@@H](C(=O)N3CCN(c4ncccn4)CC3)[C@H]12	0.464
COC(=O)C[C@H]1O[C@]2(C(=O)N(C)c3ccccc32)[C@@H](C)[C@@H]1[Si](C)(C)c1ccc(C)cc1	0.501
Cc1ccc(C(C)CC(O)C2C=CC3C(=O)N(c4ccccc4)C(=O)C3N2Nc2ccc(C(C)C)cc2)o1 (stereo unspecified)	-0.252
C[n+]1ccc(CCCO)cc1	0.457
C=C(COC)/C(=C/C[C@@H](OC(=O)c1ccncc1)c1ccc(CO)o1)c1cnc2ccccc2c1	1.2
CCOC(=O)[C@H]1C/C=C/C[C@H](C(=O)OCC)C(=O)O[C@H]2[C@@H](OC)O[C@H](CO)[C@@H](OC(=O)CCc3ccccc3)[C@@H]2OC1=O	-0.315
CCCCC(=C=CC[C@@H](O)c1ccc(OCCO)cc1)C[C@@H](O)COCc1ccccc1	0.111
CCCc1cccc(=O)o1	0.646
COCC(=C=CC[C@H](O)c1ccc(OCCO)cc1)C[C@H](O)COCc1ccccc1	0.462
O=C(NC1CC1)[C@@H]1c2ccccc2C(=O)N(Cc2ccccc2)[C@H]1c1ccc(CO)cc1	-0.551
COCCOC(=O)N1C(=O)[C@@]2(c3cc(C#CC4=CCCCC4)ccc31)[C@H](C(=O)N1CCN(c3ncccn3)CC1)[C@H]1C(=O)O[C@H](c3ccccc3)[C@H](c3ccccc3)N1[C@@H]2c1ccc(O)cc1	0.496
O=C1C2C=CC(C(O)c3cc(C(F)(F)F)cc(C(F)(F)F)c3)N(Nc3ccc([N+](=O)[O-])cc3)C2C(=O)N1c1ccccc1 (stereo unspecified)	-0.246
C=CCOC(=O)[C@@H]1[C@H]2C(=O)O[C@H](c3ccccc3)[C@H](c3ccccc3)N2[C@H](c2ccc(OCCOC(=O)[C@H]3C[C@H]4C(=O)N[C@@H](CCCCNC(C)=O)C(=O)N4[C@H]3c3cccc(OCCO)c3)cc2)[C@@]12C(=O)Nc1ccc(I)cc12	1.45
COC(=O)[C@@]1(Cc2ccccc2)[C@H]2c3cc(C(=O)N4CCCC4)n(C[C@H](O)CO)c3C[C@H]2CN1C(=O)c1ccccc1	-1.11
COCCCNC(=O)[C@]1(CCC(=O)OC(C)(C)C)N=C(c2ccc(OCCCO)cc2)O[C@@H]1c1ccccc1	-0.261
COCCOC(=O)N1C(=O)[C@@]2(c3cc(C#CC4=CCCCC4)ccc31)[C@H](c1ccccc1OCCO)N1[C@H](c3ccccc3)[C@H](c3ccccc3)OC(=O)[C@H]1[C@@H]2C(=O)N1CCc2cc(OC)c(OC)cc2C1	0.356

Compound	composite z-score
CC(C)(C)OC(=O)CC[C@]1(C(=O)N2CCOCC2)N=C(c2ccc(OCCCO)cc2)O[C@H]1c1ccccc1	-0.158
COCCOC(=O)N1C(=O)[C@@]2(c3cc(C#CC4=CCCCC4)ccc31)[C@H](c1ccc(O)cc1)N1[C@H](c3ccccc3)[C@H](c3ccccc3)OC(=O)[C@H]1[C@@H]2C(=O)Nc1nc2ccccc2s1	0.45
CC1CC/C=C\[C@H]2OC34C=CCN(c5ccc6ccccc6c5)C(=O)[C@H]3N(C(CO)C(C)C)C(=O)[C@@H]4C2C(=O)O1 (stereo partly specified)	-0.495
CC(C)CNC(=O)[C@@H]1c2ccccc2C(=O)N(Cc2cc(F)cc(C(F)(F)F)c2)[C@H]1c1ccc(CO)cc1	0.258
C=C[C@H](COC(C)=O)NS(=O)(=O)c1ccc(Br)cc1	0.516
CC(C)CN1C(=O)[C@@]2(Cc3ccccc31)c1ccccc1C(=O)N(Cc1ccccc1C(F)(F)F)[C@H]2c1ccc(CO)cc1	-1.05
O=C(CS)NCCCCCCNC(=O)[C@H]1C[C@H]2C(=O)N[C@@H](Cc3ccccc3)C(=O)N2[C@H]1c1cccc(OCCO)c1	1.34
CCOC(=CC(=O)OC)CC(O)c1cccc(Cl)c1 (stereo unspecified)	-1.3
O=C1C[C@]2(c3ccc([N+](=O)[O-])cc3)C(=O)N(Cc3ccccc3)c3cc(CO)ccc3[C@H]2N1CC12CC3CC(CC(C3)C1)C2	-0.852
C=CCN1C(=O)[C@@]2(O[C@@H](CCO)[C@H]([Si](C)(C)c3ccc(OC)cc3)[C@H]2C)c2cc(N3C(=O)c4ccccc4Oc4ccccc43)ccc21	0.0911
CCOC(=O)[C@H]1C/C=C/C[C@H](C(=O)OCC)C(=O)O[C@H]2[C@@H](OC)O[C@H](CO)[C@@H](OC(=O)Nc3ccc(OC)cc3)[C@@H]2OC1=O	0.46
COC(=O)C(CC#Cc1ccc2c(c1)[C@]1(C(=O)N2)[C@H](C(=O)O)[C@H]2C(=O)O[C@H](c3ccccc3)[C@H](c3ccccc3)N2[C@@H]1c1ccccc1OCCO)C(=O)OC	0.337
C=CCC(OC(C)=O)[C@@H]1[C@@H](N(Cc2cc3ccccc3o2)C(=O)c2ccc(C)cc2)c2cc(OCCCO)ccc2N1C(=O)Cc1ccc2ccccc2c1 (stereo partly specified)	0.182
Cc1ccc(S[C@]2(C(=O)NC3CC3)CC(=O)N(Cc3ccccc3Cl)[C@@H]2c2ccc(CO)cc2I)cc1	0.122
C=CCOC(=O)[C@@H]1[C@H]2C(=O)O[C@H](c3ccccc3)[C@H](c3ccccc3)N2[C@H](c2ccc(OCCOC(=O)[C@H]3C[C@H]4C(=O)N[C@@H](CCCCN(C)C)C(=O)N4[C@H]3c3cccc(OCCO)c3)cc2)[C@@]12C(=O)Nc1ccc(I)cc12	0.626
O=C1NC(=O)C2C1C=CC(C(O)c1ccc(Br)cc1)N2Nc1ccccn1 (stereo unspecified)	1.27
O=C1NC(=O)C2C1C=CC(C(O)c1c(F)cccc1Cl)N2Nc1ccccn1 (stereo unspecified)	0.465
[N-]=[N+]=Nc1ccccc1[C@H]1OC(c2ccc(OCCCO)cc2)=N[C@@]1(CCS(=O)(=O)c1ccccc1)C(=O)N1CCCCC1	-0.44
